The record followed here is ChEMBL document CHEMBL4513216, “Probing the Open Global Health Chemical Diversity Library for Multistage-Active Starting Points for Next-Generation Antimalarials” (ACS Infect Dis, 2020).

Hit rate of the full screen: of about 69,000 compounds, about 8,600 (12%) showed an effect of 50% or more. This is one part of a sample in which strong results are shown more often than they occur.

In the test the test system is Plasmodium berghei. Description: Screen against P. berghei liver stage (PbLuc), transformed with Luciferase, at 10uM. Particulars: tested at 10 uM. In kind it is functional, HepG2.
On to `COCCCN1C(=O)CC[C@H]2CN(c3nc4ccccc4s3)CC[C@H]21`, for which the INHIBITION was determined as 41.2%.
With `CCOc1cc(/C=C/c2ncc(C(=O)O)s2)cc(Br)c1O` the figure was -13.3%; with `Cc1ccc(C)n1-c1c(C(=O)NCC(C)Cn2cccn2)cnn1C` (centres undefined), 5.36%.
With `CCn1c(Cn2cncn2)nnc1C1CCN(Cc2ccccn2)CC1` the figure was 3.88%; with `COc1ccc(CN2CCn3cc(CNC(=O)CC4CC4)nc3C2)cc1`, 40.4%.
With `CCCC(O)CN1CC(C)(C)CN(C(=O)c2ccc(SC)cc2)CC1=O` (centres undefined), the INHIBITION came to 43.4%.
With `CCc1cc(C)nc(N2CCN(C(C)c3nc(C)no3)CC2)n1` (centres undefined) the figure was 53.4%; with `CCc1nccn1-c1cccc(C2CCCN(C3CCCCC3)C2)n1` (centres undefined), 24.8%; with `Cc1cc(C)cc(NCCC(=O)NCc2cccnc2N(C)C)c1`, 23.7%.
With `COCCn1cnc2c(F)cc(Br)cc2c1=O` the figure was 47.4%; with `Cn1cc(CN2CCCC23CCN(C(=O)c2cccn2C)CC3)cn1`, 66%.
In the case of `CC(=O)Nc1nc(C(=O)N2CCCC(c3cc(C)[nH]n3)C2)cs1` (centres undefined) it was 22.3%; in that of `Cc1cc(-c2ccc(=O)n(C3CCN(S(=O)(=O)N(C)C)CC3)n2)c(C)o1`, -25.3%.
For `CCS(=O)(=O)N1CCc2ccc(NC(=O)Nc3cccc(F)c3)cc21`, the INHIBITION is 91.4%.
In the case of `CCN1CC[C@@]2(C(=O)N(C)C)CCN(C(=O)Cc3ccccc3)CC[C@@H]12` it was 11.2%.
With `Cc1cnc(CN2CCN(c3nc(C)cs3)C(C)C2)cn1` (centres undefined) the figure was 78.8%.
Turning to `CC(C)N(C)C(=O)C1CCC2(CCNCC2)O1` (centres undefined), the INHIBITION was 27.7%.
With `O=C(Nc1ccc(-c2ccccc2)cc1)N1C[C@@H]2CNC[C@]2(C(=O)O)C1` the figure was 41.5%.
Regarding `COCC(=O)N1CCN(S(=O)(=O)c2ccccc2)[C@@H](C(=O)OC)C1`, the INHIBITION turned out to be -33%.
In the case of `O=C(Nc1cccnc1)[C@H]1C[C@H]2CN(C(=O)NC3CCCC3)C[C@@H]1O2` it was 9.67%.
With `COc1cc(-n2cccc2)c(Cl)cc1C(=O)NS(C)(=O)=O` the figure was 23.7%; with `O=C(N1CCCC1)N1C[C@@H]2CN(Cc3ccoc3)CCO[C@@H]2C1`, 80%.
With `CCOC(=O)Cn1c(=O)nc(N)c2c(-c3ccc(OC)cc3)csc21` the figure was 18.3%; with `CCOc1ccc(NCC(=O)NCC(=O)N2CCCC2)c(C(F)(F)F)c1`, 16.5%.
As for `COCCN1CCC2(C1)c1ccccc1S(=O)(=O)N2C` (centres undefined), the INHIBITION is on record as 40.5%.
With `O=C(NC1CC1)N1CCn2c(Cn3cccn3)cnc2C1` the figure was 24.1%; with `CC(C)CNC(=O)C1(Cc2ccccc2-c2ccccc2)CCNC1` (centres undefined), 47.2%; with `Fc1cnc(N2CCOCC3(CCCN(c4cnccn4)C3)C2)nc1` (centres undefined), -13.7%.
In the case of `CCc1nnc(CN(CC)C(=O)C(C)n2ccnc2C(C)C)o1` (centres undefined) it was 30.3%; in that of `COc1ccc(NC(=O)N(C)Cc2ccco2)cn1`, 0.705%; in that of `CCCOc1ccccc1C(N)CC(C)C` (centres undefined), 80.9%.
In the case of `COc1cc(C2(C(=O)N3CCCC(n4cncn4)C3)CC2)ccc1C` (centres undefined) it was -7.81%; in that of `CS(=O)(=O)c1cncnc1C1CCCN(C(=O)Cc2ccccc2F)C1` (centres undefined), 17.985%; in that of `CSc1ncc(C(=O)N2CCN(c3ccccc3C)CC2C)cn1` (centres undefined), 44.8%.
As to `CN(C)c1ccc(C(=O)N2CCN(c3cnccn3)CC2)cn1`, the INHIBITION is reported as 2.1%.
In the case of `CC1CCN(Cn2nc(-c3ccc(F)cc3)oc2=O)CC1` it was 9.25%; in that of `Cc1cc(C(F)(F)F)nc(CCNc2nc(C)nc3sccc23)n1`, 43.2%.
Turning to `CCN(C(=O)COC)C(c1ccc(Cl)cc1)c1ccccn1` (centres undefined), the INHIBITION turned out to be 44.9%.
As to `Cc1cnc2c(c1NCc1cccs1)c(=O)n(C)c(=O)n2C`, the INHIBITION stood at 54.1%.
With `CN(Cc1ccccn1)C1CC2(CCN(Cc3cccnc3)CC2)C1` the figure was 33%.
For the compound `COc1cccc(CNCc2nc3ccccc3c(=O)[nH]2)c1`, the INHIBITION is on record as 16.5%.
In the case of `COCCn1cnnc1CNc1cc(C)nc2c(C)c(C)nn12` it was 15.5%.
In the case of `CN1CCOC(CNCc2csc(C3CCCCC3)n2)C1` (centres undefined) it was 13.6%; in that of `CC(=O)N(Cc1ncc(C(C)C)o1)C1CCN(CC2CCC2)C1` (centres undefined), 32.65%.
On to `Cc1nc(-c2nnc[nH]2)sc1C(=O)N1CCCC(C(F)(F)F)C1` (centres undefined), for which the INHIBITION is listed as 7.25%.
In the case of `C1CC(CO[C@@H]2CC[C@H]3[C@H]2OCCN3CC2CC2)CCO1` it was -11.6%; in that of `CC(C)(C)NC(=O)[C@@H]1CNC[C@]12Cc1ccccc1C(=O)N2`, 24.2%; in that of `CCN(Cc1ccc2c(c1)OCO2)S(=O)(=O)N(C)C`, -21.9%.
As for `COc1cccc(CC(=O)N2CCCC(n3nc(C)cc3C)C2)c1` (centres undefined), the INHIBITION was 5.03%.
For `CCN1CC2(CCC1=O)CCN(c1ccc(C(C)=O)cn1)CC2`, the INHIBITION is on record as 5.46%.
Turning to `Cc1cc(CC(C)NC(=O)c2n[nH]c3c2CCC3)n[nH]1` (centres undefined), the INHIBITION is -56.2%.
Turning to `O=C1CCC(=O)N1c1nn(Cc2cccc(F)c2)cc1Cl`, the INHIBITION is 14.5%.
With `O=C(c1ccc2c(c1)[nH]c(=O)n2C1CCCC1)N1CC(O)C1` the figure was 44.3%; with `Cc1nc(O)cc(CN2C[C@H](NC(=O)C3CCC3)[C@@H](C3CC3)C2)n1`, 18.9%.
